In the library only some 9.2% were active in any assay of this set; here they are far more common.
ELG1 repair inh: ELG1-dependent DNA repair inhibition. Potency, µM (highest dose often 46.1 µM), inactives show at the top dose activity change, negative = inhibition, actives largely listed as inhibitors. HEK293T ELG1-luciferase reporter, luminescence, 16 h; DNA damage induced by 5-fluorouridine. AID 504467. hit rate 2.3% among 330,000; further: on the % scale 0 is the no-effect control and ±100 the full control effect; nearly all actives have a fitted effect of over 55% in size
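Luminescence from the luciferase reporter, measured 30 min after ONE-Glo reagent at room temperature, was the read-out. Beforehand, 2,000 cells per well were exposed for 16 hr at 37 °C to 5-fluorouridine together with compound or vehicle.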
ELG1 genotoxic: genotoxicity induction in ELG1-luciferase HEK293T cells. HEK293T ELG1-luciferase reporter, luminescence, 16 h. Potency, µM (series often up to 46 µM), for the others: top-dose activity change, positive = activation, actives largely listed as activators. hit rate 1.3% among 330,000. AID 504466; further: % of control where 0% means no effect; nearly all actives have a fitted effect of over 60% in size
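DMSO vehicle served as control against compound-treated ELG1-luciferase HEK293T cells; exposure lasted 16 hr at 37 °C and 5% CO2, followed by ONE-Glo luminescence detection after 30 min.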
NPC1 prom act: NPC1 promoter activation | Huh7 NPC1 promoter luciferase reporter, 24 h | Potency, µM (top dose mostly 9.22 µM), for the others: top-dose activation, most hits filed as activators | hit rate 2.4% among 320,000 | AID 485313; further: % of control where 0% means no effect; nearly all actives have a fitted effect of over 60% in size
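Stable NPC1-promoter luciferase Huh7 line; cpd (DMSO) 24 h, 37 °C, 5% CO2; Amplite luciferase reagent 10 min RT; luminescence readout. qHTS format.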
FLuc modulator: firefly luciferase modulation, counter-screen for miR-21 project; P08659; purified FLuc, Km substrates, luminescence inhibition; Potency, µM (doses to about 57.5 µM), for inactives: at the top dose activity change, negative = inhibition, actives largely listed as inhibitors; hit rate 6.9% among 360,000; AID 588342;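 further: plate controls were vehicle for no effect and reference inhibitor for full effect; nearly all actives have a fitted effect of over 55% in size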
Target sequence (P08659 whole entry, looked up): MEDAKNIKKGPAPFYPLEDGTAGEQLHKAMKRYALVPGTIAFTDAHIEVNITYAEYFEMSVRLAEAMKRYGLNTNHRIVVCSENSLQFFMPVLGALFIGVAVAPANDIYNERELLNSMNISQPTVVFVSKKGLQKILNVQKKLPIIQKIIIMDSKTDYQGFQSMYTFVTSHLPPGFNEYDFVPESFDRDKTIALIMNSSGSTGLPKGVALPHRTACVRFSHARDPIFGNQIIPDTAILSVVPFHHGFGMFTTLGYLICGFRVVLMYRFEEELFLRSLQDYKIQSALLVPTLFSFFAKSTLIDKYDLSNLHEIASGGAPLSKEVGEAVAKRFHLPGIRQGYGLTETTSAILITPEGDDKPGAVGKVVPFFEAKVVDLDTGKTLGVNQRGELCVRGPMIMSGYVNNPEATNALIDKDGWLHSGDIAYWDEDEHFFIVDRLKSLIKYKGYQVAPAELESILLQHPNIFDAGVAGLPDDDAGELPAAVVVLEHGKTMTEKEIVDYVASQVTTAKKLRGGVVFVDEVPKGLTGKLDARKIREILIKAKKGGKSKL
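Biochemical qHTS of compounds, final roughly 60 µM downward over six points, against 10 nM purified firefly luciferase using Km concentrations of substrates (10 uM D-luciferin, 10 uM ATP) in Tris acetate pH 7.5 buffer; luminescence output.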
Rab9 prom act: Rab9 promoter activation; Huh7 Rab9 promoter-luciferase reporter, luminescence, 24 h; Potency, µM (highest dose often 9.22 µM), for the others: top-dose activation, negative = inhibition, actives largely listed as activators; hit rate 2.8% among 320,000; further: % of control where 0% means no effect; nearly all actives have a fitted effect of over 60% in size
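Rab9 promoter-driven luciferase in stably transfected Huh7 cells; 1500 cells/well rested 2 h, exposed to compound in DMSO for 24 h at 37 °C, 5% CO2. Luminescence read 10 min after adding luciferase reagent at ambient temperature.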
SMN2 splice up: increases expression of the SMN2 splice variant; HEK293 SMN2-luciferase splicing reporter, luminescence, 30-36 h; Potency, µM (highest dose often 46.1 µM), for the others: at the highest dose activity change, positive = activation, hits mostly activators; hit rate 2.8% among 210,000; AID 1458; further: % of control where 0% means no effect; nearly all actives have a fitted effect of over 55% in size
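HEK293 cells carry an SMN2 minigene-luciferase reporter in which exon 7 inclusion puts luciferase in frame. Cells were seeded at 2000 cells/well, attached for 10-12 hours, then exposed to compounds for 30-36 hours at 37C before ONE-Glo luminescence.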
Active calls of the source: *. The call rests on the fitted dose curve; in most records, active means well fitted curve in the direction sought with a large enough effect; inconclusive means small, poorly fitted or top-dose-only effect, or another doubt; inactive means no such curve, though single readings can be large; an effect the other way counts as inactive or inconclusive. Potency means the concentration at half of the fitted maximal effect.

What do the screens show for `COc1ccc(/C=N/Nc2cc(C)nc(N3CCOCC3)n2)c(OC)c1`?
ELG1 repair inh: 6%; ELG1 genotoxic: 6%; NPC1 prom act: 0%; FLuc modulator: 2.4µM*; Rab9 prom act: 0%

What do the screens show for `COc1ccc2nc(NC(C)=O)sc2c1`?
ELG1 repair inh: inconclusive; ELG1 genotoxic: inconclusive; NPC1 prom act: 2.2µM*; FLuc modulator: 12µM*; Rab9 prom act: 2.5µM*; SMN2 splice up: 14µM*

How did COc1ccc(NC(=O)Nc2nnc(-c3ccncc3)s2)cc1 do in these assays?
ELG1 repair inh: inconclusive; ELG1 genotoxic: -18%; NPC1 prom act: 26%; FLuc modulator: inconclusive; Rab9 prom act: inconclusive; SMN2 splice up: -18%

Results for CCn1c(SC(C)C(=O)Nc2ccc3c(c2)OCCO3)nnc1C1CC1 (stereo unspecified) ?
ELG1 repair inh: inconclusive; ELG1 genotoxic: 0%; NPC1 prom act: 0%; FLuc modulator: 24µM*; Rab9 prom act: 2%

How did CO[C@@H]1c2cc(F)ccc2/C(=C\CCOC(=O)C/C=C/c2ccccc2)[C@H]1C do in these assays?
SMN2 splice up: 3%

Results for COc1ccc(C=O)cc1CSc1ncccc1C(=O)O ?
ELG1 repair inh: -12%; ELG1 genotoxic: 4%; NPC1 prom act: 4%; FLuc modulator: 3%; Rab9 prom act: -1%

How did COc1ccc2nc(NC(=O)CSc3ccccc3)sc2c1 do in these assays?
ELG1 repair inh: inconclusive; ELG1 genotoxic: inconclusive; NPC1 prom act: 17%; FLuc modulator: 17µM*; Rab9 prom act: 13%; SMN2 splice up: -11%

What do the screens show for `COc1ccc(C(=O)NCC2(N3CCCCC3)CCCCC2)cc1S(=O)(=O)N(C)C`?
ELG1 repair inh: -2%; ELG1 genotoxic: 2%; NPC1 prom act: -4%; FLuc modulator: -3%; Rab9 prom act: -1%

What do the screens show for `COc1ccc(C2C(C(=O)N3CCC(C(N)=O)CC3)CC(=O)N2c2ccc(OC)cc2)cc1` (stereo unspecified)?
ELG1 repair inh: -17%; ELG1 genotoxic: 23%; NPC1 prom act: -5%; FLuc modulator: -1%; Rab9 prom act: -1%; SMN2 splice up: -40%

How did Cc1ccc2c(C)c(C(=O)N(Cc3ccc(N(C)C)cc3)C3CCS(=O)(=O)C3)oc2c1 (stereo unspecified) do in these assays?
ELG1 repair inh: 16µM*; ELG1 genotoxic: -1%; NPC1 prom act: -6%; FLuc modulator: 1%; Rab9 prom act: 5%

How did Cc1nc(Nc2ccc(S(N)(=O)=O)cc2)sc1-c1ccccc1 do in these assays?
ELG1 repair inh: inconclusive; ELG1 genotoxic: 17%; NPC1 prom act: 28%; FLuc modulator: 21µM*; Rab9 prom act: 17%

What do the screens show for `C/C(=N\Nc1ccccn1)c1ccc(C#N)cc1`?
ELG1 repair inh: 29%; ELG1 genotoxic: 1%; NPC1 prom act: 1%; FLuc modulator: inconclusive; Rab9 prom act: 4%; SMN2 splice up: -5%

Results for COc1ccc2oc(C(=O)OC(C)C(=O)Nc3ccc(N4CCOCC4)cc3)c(C)c2c1 (stereo unspecified) ?
ELG1 repair inh: -26%; ELG1 genotoxic: 6%; NPC1 prom act: -5%; FLuc modulator: -12%; Rab9 prom act: -3%

Results for Cc1cc(C)c2nc(N(CCCN(C)C)C(=O)C3=COCCO3)sc2c1 ?
ELG1 repair inh: 23%; ELG1 genotoxic: 11%; NPC1 prom act: -5%; FLuc modulator: 3%; Rab9 prom act: 3%

What do the screens show for `Cc1ccc(CC(=O)N(Cc2nc(-c3ccc(C)cc3)no2)C(C)C)cc1`?
FLuc modulator: -9%; SMN2 splice up: -29%

What do the screens show for `O=C(NCC(=O)N(c1ccccc1)C(C(=O)NC1CCCCC1)c1cccnc1)c1ccco1` (stereo unspecified)?
ELG1 repair inh: -4%; ELG1 genotoxic: -11%; NPC1 prom act: 1%; FLuc modulator: 1%; Rab9 prom act: -2%

What do the screens show for `O=C(CCc1nnc(Cc2c[nH]c3ccccc23)o1)NC(C1CC1)C1CC1`?
ELG1 repair inh: -1%; ELG1 genotoxic: 1%; NPC1 prom act: 0%; FLuc modulator: -1%; Rab9 prom act: 0%; SMN2 splice up: -11%

Results for COc1cc(CC(=O)Nc2cccc(S(=O)(=O)N(C)c3ccccc3)c2)cc(OC)c1OC ?
ELG1 repair inh: 9.2µM*; ELG1 genotoxic: -5%

Results for COc1ccc(Cl)cc1C(=O)Nc1ccc2c(c1)OCO2 ?
ELG1 repair inh: inconclusive; ELG1 genotoxic: inconclusive; NPC1 prom act: inconclusive; FLuc modulator: 24µM*; Rab9 prom act: inconclusive; SMN2 splice up: 15%

How did O=C(CCN1C(=O)S/C(=C\C=C\c2ccccc2)C1=O)Nc1ccc(O)cc1 do in these assays?
ELG1 repair inh: inconclusive; ELG1 genotoxic: 13µM*; NPC1 prom act: 3.5µM*; FLuc modulator: inconclusive; Rab9 prom act: 3.5µM*

What do the screens show for `COc1ccc(-c2noc(-c3cccc(Cl)c3)n2)cc1OC`?
ELG1 repair inh: inconclusive; ELG1 genotoxic: inconclusive; NPC1 prom act: inconclusive; FLuc modulator: inconclusive; Rab9 prom act: 28%; SMN2 splice up: inconclusive

Results for CCOC(=O)c1ccc(NC(=O)Nc2ccon2)cc1 ?
ELG1 repair inh: inconclusive; ELG1 genotoxic: 7.3µM*; NPC1 prom act: 16%; FLuc modulator: 19µM*; Rab9 prom act: -9%

What do the screens show for `COc1ccc(C(=O)c2cc3c(cc2[N+](=O)[O-])OCCO3)cc1`?
ELG1 repair inh: inconclusive; ELG1 genotoxic: 4%; NPC1 prom act: -1%; FLuc modulator: -1%; Rab9 prom act: 1%

What do the screens show for `CCC(C)c1ccccc1N1CC(C(=O)N2CCN(S(=O)(=O)c3ccccc3Br)CC2)CC1=O` (stereo unspecified)?
ELG1 repair inh: -5%; ELG1 genotoxic: -1%; NPC1 prom act: -4%; FLuc modulator: 0%; Rab9 prom act: -7%

What do the screens show for `O=C1/C(=C/c2cccnc2)CCC/C1=C\c1cccnc1`?
ELG1 repair inh: 4.1µM*; ELG1 genotoxic: -13%; NPC1 prom act: -6%; FLuc modulator: -22%; Rab9 prom act: -44%; SMN2 splice up: -100%

What do the screens show for `COc1ccc2nc(/C(C#N)=C\c3ccc(Oc4ccc([N+](=O)[O-])cn4)cc3)[nH]c2c1`?
ELG1 repair inh: -17%; ELG1 genotoxic: 7%; NPC1 prom act: 0%; FLuc modulator: -27%; Rab9 prom act: -9%; SMN2 splice up: 3%

Results for Cc1c(NC(=O)/C(C#N)=C/c2ccc(-c3cc(Cl)ccc3Cl)o2)c(=O)n(-c2ccccc2)n1C ?
ELG1 repair inh: 18µM*; ELG1 genotoxic: -12%; NPC1 prom act: -2%; FLuc modulator: 2%; Rab9 prom act: -12%; SMN2 splice up: -40%
